SW480 rerep: A quantitative high throughput screen for small molecules that induce DNA re-replication in SW480 colon adenocarcinoma cells. SW480 DNA re-replication, Hoechst DNA content imaging, 48 h. Potency, µM (titrated, usually from 46.1 µM), inactives show top-dose re-replication activation, most hits filed as activators. actives 1.8% (n = 340,000); also: potency is read from the fitted curve at half-maximal effect; % of control where 0% means no effect; nearly all actives have a fitted effect of over 55% in size
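SW480 cells exposed to compounds for 48 hr at 37 C, 5% CO2, then Hoechst-stained 40 min. Nuclear DNA content imaged by fluorescence scanning (405 nm excitation, 500-530 nm emission); re-replication scored as increased high-intensity nuclei.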
Giardia kill: Small Molecules that selectively kill Giardia lamblia: qHTS; Giardia lamblia trophozoite viability; activity change, % at 7.66 µM, hits read low; actives 0.15% (n = 340,000); AID 540267, 2011; in the data active = activity change below about -80%; inconclusive = between about -30% and that limit;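 also: parasites exposed to compound for two days anaerobically before the ATP read; % is scaled to controls: 0 for no effect and ±100 for the full control effect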
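Compounds were tested on trophozoites seeded at 100 cells/well and held 48 hrs at 37 deg C anaerobically. An ATP-based luminescent kit measured the remaining live cells.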
uPA surface inh: qHTS for Inhibitors of Cell Surface uPA Generation. cell surface uPA generation assay, qHTS. Potency, µM (doses to about 38.3 µM), without a hit: at the top dose activity change, negative = inhibition, hits mostly inhibitors. actives 0.31% (n = 330,000); active = well fitted inhibition curve with a large enough effect; inconclusive = small, poorly fitted or top-dose-only effect; inactive = no such curve, though single readings can be large or run the other way; tested in mouse RAW 264.7 cells; also: potency is read from the fitted curve at half-maximal effect; % is scaled to controls: 0 for no effect and ±100 for the full control effect; nearly all actives have a fitted effect of over 55% in size
MCF10A rerep: A quantitative high throughput screen for small molecules that induce DNA re-replication in MCF 10a normal breast cells; MCF 10A DNA re-replication, Hoechst nuclear intensity, 48 h; Potency, µM (top dose mostly 46.1 µM), for the others: at the top dose activity, positive = re-replication, actives largely listed as activators; actives 2.9% (n = 350,000); AID 624296, 2012; also: potency is read from the fitted curve at half-maximal effect; % of control where 0% means no effect; nearly all actives have a fitted effect of over 50% in size
Starred values were filed as active, the others as inactive; [ ] = another dose, or the depositor's remark. Rows were chosen to be rich in hits. Some 4.3% of all compounds tested hit in one or more screens of this group. Unless noted, calls follow the shape of the dose curve; as a rule, active = well fitted activation curve with a large enough effect; inconclusive = small, poorly fitted or top-dose-only effect; inactive = no such curve, though single readings can be large or run the other way.

CC(=O)OCC(NC(=O)C(Cc1ccccc1)NC(=O)OC(C)(C)C)C1OC(n2cc(F)c(=O)[nH]c2=O)C(OC(C)=O)C1OC(C)=O (centres undefined) was read as Giardia kill 10.
`CC(C)C(c1nnnn1C(C)(C)C)N1CCC(Cc2ccccc2)CC1` (centres undefined) gave SW480 rerep 7%, Giardia kill 19, uPA surface inh 0% and MCF10A rerep 21µM*.
O=C(NCCNCc1ccccc1)c1ccco1 was read as SW480 rerep -8%, Giardia kill -9, uPA surface inh -2% and MCF10A rerep 2%.
Screening CC(=NNc1nc2ccccc2o1)c1cc2ccccc2cn1 returned SW480 rerep 13µM*, Giardia kill 10, uPA surface inh -4% and MCF10A rerep inconclusive.
Screening C=CCn1c(SCC(=O)Nc2cc(NC(C)=O)ccc2OC)nnc1-c1ccccn1 returned SW480 rerep -17%, Giardia kill -5, uPA surface inh 5% and MCF10A rerep -1%.
For Cc1cc(C)c2c(N)c(C(=O)Nc3cccc(C)c3C)sc2n1 the results were SW480 rerep 12µM*, Giardia kill 4, uPA surface inh -9% and MCF10A rerep 16µM*.
For O=C(Nc1nc2ccccc2[nH]1)c1cccc(F)c1 the results were SW480 rerep 21µM*, Giardia kill -25, uPA surface inh -11% and MCF10A rerep inconclusive.
`CCCCNC(=O)c1cc2c(=O)n3cccc(C)c3nc2n(Cc2ccncc2)c1=N` gave SW480 rerep -1%, Giardia kill 8 and MCF10A rerep 18%.
`CCOC(=O)C1=C(CSc2nc(-c3ccccc3)ccc2C#N)OC(N)=C(C#N)C1c1cccnc1` (centres undefined) gave SW480 rerep inconclusive, Giardia kill -26, uPA surface inh -8% and MCF10A rerep inconclusive.
`CCCCN(C(=O)c1cccc(S(=O)(=O)N(CC)c2ccccc2)c1)c1c(N)n(CC(C)C)c(=O)[nH]c1=O` gave SW480 rerep -36%, Giardia kill 7, uPA surface inh 20% and MCF10A rerep 3%.
For NC(N)=NCC1COc2ccccc2O1 (centres undefined) the results were SW480 rerep -1% and MCF10A rerep -3%.
Screening Clc1ccc(-c2cn3ccccc3n2)cc1 returned SW480 rerep 4%, Giardia kill 1, uPA surface inh 8.9µM* and MCF10A rerep -3%.
Screening Cc1ccc2c(C)c(C(=O)N3CCCCC3CO)oc2c1C (centres undefined) returned SW480 rerep -13%, Giardia kill -8, uPA surface inh -4% and MCF10A rerep 1%.
For COc1cc(/C=C/C(=O)O)ccc1O the results were SW480 rerep inconclusive, Giardia kill -1, uPA surface inh 4% and MCF10A rerep inconclusive.
Clc1ccc2nc(N3CCNCC3)nc(-c3ccccc3)c2c1 was read as SW480 rerep 11µM*, Giardia kill 8, uPA surface inh 6% and MCF10A rerep inconclusive.
OCCN1CCN(c2nc(-c3ccccc3)c3cc(Cl)ccc3n2)CC1 was read as SW480 rerep 15µM*, Giardia kill 1, uPA surface inh -7% and MCF10A rerep inconclusive.
For O=C(NNC(=O)C1CCN(c2ncccn2)CC1)c1ccc(F)cc1 the results were SW480 rerep -20%, Giardia kill -12, uPA surface inh 0% and MCF10A rerep -8%.
For COc1ccc(-c2csc(NC(C)c3nc4cc(Cl)c(N5CCCCC5)cc4n3CCOCCO)n2)cc1 (centres undefined) the results were SW480 rerep 14%, Giardia kill 0, uPA surface inh -30% and MCF10A rerep 19%.
`CCC(CC)NC(=O)Nc1ccc(C)cc1` gave SW480 rerep 5%, Giardia kill -11, uPA surface inh 2% and MCF10A rerep 2%.
Screening Cc1cc(C)n2nc(C(=O)OCC(=O)c3ccccc3)nc2n1 returned SW480 rerep 8.2µM*, Giardia kill -7, uPA surface inh -3% and MCF10A rerep inconclusive.
Screening Nc1nc2cc(S(=O)(=O)N3CCOCC3)ccc2o1 returned SW480 rerep -3%, Giardia kill -2, uPA surface inh -2% and MCF10A rerep -4%.
`O=C(C[C@H]1C/C=C\C[C@@H](Cc2ccc(F)cc2)C(=O)OC[C@H]2CCCN2C1=O)NCCO` gave SW480 rerep -9%, Giardia kill -24, uPA surface inh -6% and MCF10A rerep -8%.
`CCOC(=O)COc1cc(N)c(Cl)cc1Cl` gave SW480 rerep -2%, Giardia kill -1, uPA surface inh 1% and MCF10A rerep 6.5µM*.
Screening Cc1cccc(C(=O)N[C@H](C(=O)Nc2nc3ccccc3[nH]2)C(C)C)c1 returned SW480 rerep 5.8µM*, Giardia kill 28, uPA surface inh 2.8µM* and MCF10A rerep 5.8µM*.
Screening COCc1cc(C)nc2sc(C(=O)Nc3ccccc3OC)c(N)c12 returned SW480 rerep 21µM*, Giardia kill 8, uPA surface inh 1% and MCF10A rerep inconclusive.
Screening Cc1ccc(Cn2c(-n3nc(C)cc3C)nc3c2c(=O)[nH]c(=O)n3C)cc1 returned SW480 rerep -1%, Giardia kill -23, uPA surface inh -22% and MCF10A rerep 0%.
`COCCN1CSC(=S)N(Cc2ccco2)C1` gave SW480 rerep 5.8µM*, Giardia kill inconclusive and MCF10A rerep inconclusive.
Screening COc1ccc(C(=O)CSc2nnc(-c3ccco3)n2C)cc1 returned SW480 rerep -7%, Giardia kill 3, uPA surface inh -3% and MCF10A rerep -2%.
O=C(O)CN1C(=O)/C(=C\c2cc(Br)ccc2OCc2ccccc2F)SC1=S was read as SW480 rerep -22%, Giardia kill inconclusive, uPA surface inh 4% and MCF10A rerep 18µM*.
For O=C(NCc1ccco1)NC(=O)c1csc([N+](=O)[O-])c1 the results were SW480 rerep -2%[9.22 µM], Giardia kill -82*, uPA surface inh -1% and MCF10A rerep -8%.
For CCCn1c(=N)c(S(=O)(=O)c2ccc(F)cc2)cc2c(=O)n3cccc(C)c3nc21 the results were SW480 rerep inconclusive, Giardia kill -2, uPA surface inh -26% and MCF10A rerep 5.2µM*.
Screening COc1ccccc1N1CCN(C(=O)c2c(-c3ccccc3)noc2C)CC1 returned SW480 rerep inconclusive, Giardia kill 2, uPA surface inh -13% and MCF10A rerep 11µM*.
CC(Oc1ccc(Cl)cc1Cl)c1nc(-c2ccc(NC(=O)c3cccnc3)cc2)no1 (centres undefined) was read as SW480 rerep -3%, Giardia kill 17, uPA surface inh -9% and MCF10A rerep 27%.
Screening CCOC(=O)c1ccccc1O returned SW480 rerep -6% and MCF10A rerep 5%.
